Results filed as inconclusive are left out. The source made the active and inactive calls. Unless noted, the call rests on the fitted dose curve.

A short description of experiment [1]: qHTS for Inhibitors of the Functional Ribonucleoprotein Complex (vRNP) of Lassa (LASV) Arenavirus: LASV Primary Screen - GLuc reporter signal (AID 1347082; calls by dose curve; tested in HEK293 reporter line; further: series mostly up to about 57 µM; nearly all actives have a fitted effect of over 60% in size).
Experiment [2] is described as follows: qHTS for Inhibitors of the Functional Ribonucleoprotein Complex (vRNP) of Lassa (LASV) Arenavirus: Viability assay - alamar blue signal for LASV Primary Screen (AID 1347083; calls by dose curve; tested in HEK293 reporter line; further: nearly all actives have a fitted effect of over 80% in size; further: potency means the concentration at half of the fitted maximal effect).
Experiment [3] can be described thus: qHTS for Inhibitors of the Functional Ribonucleoprotein Complex (vRNP) of Lymphocytic Choriomeningitis Arenaviruses (LCMV): Viability assay - alamar blue signal for LCMV Primary Screen (AID 1347085; calls by dose curve; tested in HEK293 reporter line; further: nearly all actives have a fitted effect of over 80% in size; further: potency means the concentration at half of the fitted maximal effect). (In general: Quantitative high-throughput screening tests each substance at several concentrations.)
Experiment [4] concerns the target Nucleoprotein (Lymphocytic choriomeningitis virus (strain Armstrong)) (UniProt P09992). Briefly: qHTS for Inhibitors of the Functional Ribonucleoprotein Complex (vRNP) of Lymphocytic Choriomeningitis Arenaviruses (LCMV): LCMV Primary Screen - GLuc reporter signal (AID 1347086). Further: nearly all actives have a fitted effect of over 70% in size. Further: potency means the concentration at half of the fitted maximal effect.

Chain of Nucleoprotein (Lymphocytic choriomeningitis virus (strain Armstrong)) (P09992 whole entry, looked up): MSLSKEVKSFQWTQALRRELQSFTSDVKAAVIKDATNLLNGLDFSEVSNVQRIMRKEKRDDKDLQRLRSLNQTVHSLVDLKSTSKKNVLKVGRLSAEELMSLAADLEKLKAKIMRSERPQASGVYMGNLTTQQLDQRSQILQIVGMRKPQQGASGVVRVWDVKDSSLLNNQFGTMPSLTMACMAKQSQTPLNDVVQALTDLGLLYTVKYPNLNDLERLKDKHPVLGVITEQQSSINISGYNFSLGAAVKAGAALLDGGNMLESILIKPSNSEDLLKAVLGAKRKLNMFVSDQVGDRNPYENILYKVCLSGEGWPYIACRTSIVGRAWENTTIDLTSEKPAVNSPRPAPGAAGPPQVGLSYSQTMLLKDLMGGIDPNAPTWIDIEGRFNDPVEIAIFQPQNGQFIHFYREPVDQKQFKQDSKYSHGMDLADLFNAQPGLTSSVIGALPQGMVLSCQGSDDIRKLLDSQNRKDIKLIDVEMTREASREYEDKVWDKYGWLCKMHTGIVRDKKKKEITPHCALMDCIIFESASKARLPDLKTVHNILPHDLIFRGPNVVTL

Regarding `CC[N+](C)(C)c1cccc(O)c1`, the Potency entry in experiment [1], in experiment [2], in experiment [3] and in experiment [4] was “inactive” throughout.
Consider `Cc1nc2n(c(=O)c1CCN1CCC(c3noc4cc(F)ccc34)CC1)CCCC2`, for which the Potency entry in experiment [1], in experiment [2], in experiment [3] and in experiment [4] was “inactive” throughout.
As to `OCCN1CCN(CCCN2c3ccccc3Sc3ccc(Cl)cc32)CC1`, the Potency entry in experiment [1], in experiment [2], in experiment [3] and in experiment [4] was “inactive” in each case.
On to `CCCCS(=O)(=O)N[C@@H](Cc1ccc(OCCCCC2CCNCC2)cc1)C(=O)O`, for which the Potency result in experiment [1], in experiment [2], in experiment [3] and in experiment [4] was “inactive” throughout.
`Cc1cccc(C)c1OCC(C)N` (stereo not drawn): the Potency result in experiment [1], in experiment [2], in experiment [3] and in experiment [4] was “inactive” in each case.
Regarding `CC(C)Nc1cccnc1N1CCN(C(=O)c2cc3cc(NS(C)(=O)=O)ccc3[nH]2)CC1`, the Potency result in experiment [1], in experiment [2], in experiment [3] and in experiment [4] was “inactive” throughout.
On to `N[C@@H](C(=O)N[C@@H]1C(=O)N2C(C(=O)O)=C(Cl)CS[C@H]12)c1ccccc1`, for which the Potency result in experiment [1], in experiment [2], in experiment [3] and in experiment [4] was “inactive” each time.
Consider `CC(C)(O)c1ccccc1CC[C@@H](SCC1(CC(=O)O)CC1)c1cccc(/C=C/c2ccc3ccc(Cl)cc3n2)c1`, for which the Potency entry in experiment [1], in experiment [2], in experiment [3] and in experiment [4] was “inactive” throughout.
As for `Cc1ccnc2c1NC(=O)c1cccnc1N2C1CC1`, the Potency entry in experiment [1], in experiment [2], in experiment [3] and in experiment [4] was “inactive” in each case.
As to `O=C(O)CCNC(=O)c1ccc(N=Nc2ccc(O)c(C(=O)O)c2)cc1`, the Potency entry in experiment [1], in experiment [2], in experiment [3] and in experiment [4] was “inactive” each time.
Take `CC(C)C1CCC(C(=O)N[C@H](Cc2ccccc2)C(=O)O)CC1` (stereo partly drawn): the Potency entry in experiment [1], in experiment [2], in experiment [3] and in experiment [4] was “inactive” throughout.
As to `CN(C)CC[C@@H](c1ccc(Br)cc1)c1ccccn1`, the Potency entry in experiment [1], in experiment [2], in experiment [3] and in experiment [4] was “inactive” throughout.
For the molecule `COc1cc2c(cc1OC)C(=O)C(CC1CCN(Cc3ccccc3)CC1)C2` (stereo not drawn), the Potency result in experiment [1], in experiment [2], in experiment [3] and in experiment [4] was “inactive” each time.
On to `Nc1cccc2c1CN(C1CCC(=O)NC1=O)C2=O` (stereo not drawn), for which the Potency result in experiment [1], in experiment [2], in experiment [3] and in experiment [4] was “inactive” each time.
Take `Cc1nc2n(c(=O)c1CCN1CCC(c3noc4cc(F)ccc34)CC1)CCC[C@H]2O`: the Potency result in experiment [1], in experiment [2], in experiment [3] and in experiment [4] was “inactive” each time.
Turning to `Cc1[nH]c(=O)c(C#N)cc1-c1ccncc1`, the Potency entry in experiment [1], in experiment [2], in experiment [3] and in experiment [4] was “inactive” in each case.
In the case of `Cc1ccc(-n2[nH]c(C)c(N=Nc3cccc(-c4cccc(C(=O)O)c4)c3O)c2=O)cc1C`, the Potency entry in experiment [1], in experiment [2], in experiment [3] and in experiment [4] was “inactive” throughout.
Consider `C[n+]1ccccc1/C=N/O`, for which the Potency entry in experiment [1], in experiment [2], in experiment [3] and in experiment [4] was “inactive” in each case.
For the molecule `Cc1ccc(-c2cc(C(F)(F)F)nn2-c2ccc(S(N)(=O)=O)cc2)cc1`, the Potency result in experiment [1], in experiment [2], in experiment [3] and in experiment [4] was “inactive” in each case.
Regarding `COc1cc(C(=O)NCc2ccc(OCCN(C)C)cc2)cc(OC)c1OC`, the Potency result in experiment [1], in experiment [2], in experiment [3] and in experiment [4] was “inactive” in each case.
`N[C@@H](Cc1cc(I)c(Oc2cc(I)c(O)c(I)c2)c(I)c1)C(=O)O`: the Potency result in experiment [1], in experiment [2], in experiment [3] and in experiment [4] was “inactive” throughout.
Regarding `COC(c1ccccc1)(c1ccccc1)[C@H](Oc1nc(C)cc(C)n1)C(=O)O`, the Potency result in experiment [1], in experiment [2], in experiment [3] and in experiment [4] was “inactive” in each case.
With `CN(C)CCC[C@@]1(c2ccc(F)cc2)OCc2cc(C#N)ccc21`, the Potency result in experiment [1], in experiment [2], in experiment [3] and in experiment [4] was “inactive” each time.
Consider `Cc1cccc(Nc2ccccc2C(=O)O)c1C`, for which the Potency entry in experiment [1], in experiment [2], in experiment [3] and in experiment [4] was “inactive” in each case.
As to `CN(N=O)C(=O)N[C@@H]1[C@@H](O)[C@H](O)[C@@H](CO)O[C@@H]1O`, the Potency result in experiment [1], in experiment [2], in experiment [3] and in experiment [4] was “inactive” throughout.
With `CC[C@]1(O)C[C@H]2CN(CCc3c([nH]c4ccccc34)[C@@](C(=O)OC)(c3cc4c(cc3OC)N(C=O)[C@H]3[C@@](O)(C(=O)OC)[C@H](OC(C)=O)[C@]5(CC)C=CCN6CC[C@]43[C@@H]65)C2)C1`, the Potency result in experiment [1] was “inactive”. Also, the values for the Potency in experiment [2], in experiment [3] and in experiment [4] were 15.3 nM (active), 6.1 nM (active) and 15.3 nM (active), respectively.
For `O=C1CCC(N2C(=O)c3ccccc3C2=O)C(=O)N1` (stereo not drawn), the Potency result in experiment [1], in experiment [2], in experiment [3] and in experiment [4] was “inactive” throughout.
For the molecule `O=c1n(CCCN2CCN(c3cccc(Cl)c3)CC2)nc2ccccn12`, the Potency result in experiment [1], in experiment [2], in experiment [3] and in experiment [4] was “inactive” throughout.
Turning to `Cc1ccc(O)c([C@H](CCN(C(C)C)C(C)C)c2ccccc2)c1`, the Potency result in experiment [1], in experiment [2], in experiment [3] and in experiment [4] was “inactive” each time.
In the case of `O=C1NC(c2ccccc2)(c2ccccc2)C(=O)N1COP(=O)(O)O`, the Potency entry in experiment [1], in experiment [2], in experiment [3] and in experiment [4] was “inactive” throughout.
For the molecule `CC(COc1ccccc1)N(CCCl)Cc1ccccc1` (stereo not drawn), the Potency entry in experiment [1], in experiment [2], in experiment [3] and in experiment [4] was “inactive” in each case.
On to `O=C1N=C(O)CN1/N=C/c1ccc(-c2ccc([N+](=O)[O-])cc2)o1`, for which the Potency entry in experiment [1], in experiment [2], in experiment [3] and in experiment [4] was “inactive” throughout.

Values taken from PubChem BioAssay (NCATS).
